Among the data in PubChem BioAssay (NCI) are growth values, retold here.

Among the test systems are DU-145 prostate; MALME-3M melanoma; MDA-MB-231 breast; RXF 393 renal; SF-268 CNS; SF-295 CNS; SF-539 CNS; UACC-257 melanoma; M14 melanoma.
Assay in all cases: NCI-60 one-dose screen, 48 h (100 = growth as untreated, 0 = no growth, -100 = all killed)
Holding throughout (conditions): 10 µM unless noted

The panel holds about 83,000 compounds, 20% with a hit somewhere; the sample as a whole holds those more often.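 Assay: single dose, 48 h. Readout: percent growth (0 = no net growth; negative = cell death). Active: <10.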 A number with no mark means an inactive call. The source made the active and inactive calls.

Take `O=C1/C=C/[C@@H](O)[C@@H]2C[C@@H](O)C[C@H]2/C=C/CCC[C@H](CCc2cccc3ccccc23)O1`: the growth was 19% with DU-145 prostate; -17.7% (active) in the assay on MALME-3M melanoma; -41.2% (active) in the assay on MDA-MB-231 breast; -30.9% (active) with RXF 393 renal; 16.6% in the assay on SF-268 CNS; 7.76% (active) in the assay with SF-295 CNS. The growth in the assay with SF-539 CNS is 21.7%; with UACC-257 melanoma it was 26.1%; in the assay on M14 melanoma, 5.14% (active).

For `CCOC(=O)CC1CSC(N/N=C/c2ccc(-n3cccn3)cc2)=N1` (stereo unspecified), the growth was 108% in the assay with DU-145 prostate; 113% with MALME-3M melanoma; 101% in the assay with MDA-MB-231 breast; 105% in the assay on RXF 393 renal; 103% in the assay with SF-268 CNS; 107% in the assay with SF-295 CNS. In addition, the figures for the growth in the assay on SF-539 CNS, in the assay with UACC-257 melanoma and with M14 melanoma were 107%, 96.2% and 107%, respectively.

Regarding `O=C(NNc1nc2c(F)cccc2n2cccc12)c1cnccn1`, the growth with DU-145 prostate was 26.2%; with MALME-3M melanoma, 18.3%; with MDA-MB-231 breast, 31.7%; in the assay on RXF 393 renal, 37.5%; in the assay with SF-268 CNS, 30.6%; in the assay with SF-295 CNS, 8.17% (active). For the same molecule, the growth with SF-539 CNS is -0.386% (active); in the assay with UACC-257 melanoma it was 16.2%; with M14 melanoma, 3.21% (active).

Regarding `COc1ccc(C(=O)c2nc3ccccc3n2CC(=O)c2ccc(F)cc2)cc1`, the growth was 104% in the assay with DU-145 prostate; 68.6% in the assay with MALME-3M melanoma; 83% in the assay with MDA-MB-231 breast; 89.1% in the assay on RXF 393 renal; 100% in the assay with SF-268 CNS; 190% in the assay on SF-295 CNS. Also, the growth is 101% with SF-539 CNS, 86% in the assay with UACC-257 melanoma and 82.8% with M14 melanoma.

For the molecule `Fc1ccc(-c2cn3c(nc4ccccc43)c(-c3ccccc3)n2)cc1`, the growth is 106% with DU-145 prostate; 107% in the assay on MALME-3M melanoma; 89.3% in the assay with MDA-MB-231 breast; 80.4% in the assay with RXF 393 renal; 90.1% in the assay with SF-268 CNS; 103% in the assay with SF-295 CNS. Besides, the growth with SF-539 CNS is 90.1%; with UACC-257 melanoma, 101%; in the assay with M14 melanoma, 109%.

Take `COc1ccc(-c2nc(S(=O)(=O)c3ccccc3)c(S(=O)CC(=O)N3CCC(C)CC3)o2)cc1` (stereo unspecified): the growth with DU-145 prostate was 42.5%; with MALME-3M melanoma it was -16.6% (active); in the assay on MDA-MB-231 breast, 24.7%; in the assay on RXF 393 renal it was 17.2%; with SF-268 CNS it was 62.5%; in the assay on SF-295 CNS, 92.9%. Besides, the growth with SF-539 CNS is 40.4%; in the assay on UACC-257 melanoma it was 65.9%; in the assay with M14 melanoma it was 35.1%.

For the molecule `Cc1c(C)c([N+](=O)[O-])c(C)c([N+](=O)[O-])c1C`, the growth was 104% with DU-145 prostate; 111% in the assay with MALME-3M melanoma; 101% in the assay on MDA-MB-231 breast; 108% with RXF 393 renal; 106% with SF-268 CNS; 97.6% with SF-295 CNS. In addition, the growth with SF-539 CNS is 107%; in the assay on UACC-257 melanoma, 105%; with M14 melanoma, 108%.

On to `C=C(C)[C@@H]1CC[C@]2(C(=O)N[C@H](CO)Cc3ccccc3)CC[C@]3(C)[C@H](CC[C@@H]4[C@@]5(C)CCCNC(C)(C)[C@@H]5CC[C@]43C)[C@@H]12`, for which the growth is -87.4% (active) in the assay with DU-145 prostate; -82.9% (active) in the assay with MALME-3M melanoma; -87.1% (active) in the assay on MDA-MB-231 breast; -91.5% (active) in the assay with RXF 393 renal; -81.2% (active) in the assay on SF-268 CNS; -91.8% (active) in the assay on SF-295 CNS. For the same molecule, the growth is -87.7% (active) in the assay on SF-539 CNS, -88.8% (active) with UACC-257 melanoma and -90.2% (active) with M14 melanoma.

Turning to `CC1(C)NCCC[C@]2(C)[C@H]3CC(=O)[C@H]4[C@@H]5C[C@](C)(CO)CC[C@]5(C)CC[C@@]4(C)[C@]3(C)CC[C@@H]12`, the growth was 96.4% in the assay with DU-145 prostate; 102% in the assay with MALME-3M melanoma; 118% with MDA-MB-231 breast; 91.4% in the assay on RXF 393 renal; 85.3% in the assay on SF-268 CNS; 106% with SF-295 CNS. Besides, the growth in the assay with SF-539 CNS is 91.2%; with UACC-257 melanoma, 114%; in the assay on M14 melanoma, 92.6%.

Regarding `COc1cc(/C=C/C(=O)c2nc3cc(F)ccc3nc2C)cc(OC)c1OC`, the growth is 22.9% in the assay on DU-145 prostate; 65.3% in the assay on MALME-3M melanoma; 85% with MDA-MB-231 breast; 54.5% in the assay on RXF 393 renal; 89.2% in the assay with SF-268 CNS; 347% in the assay on SF-295 CNS. Besides, the growth in the assay on SF-539 CNS was 97.5%; in the assay on UACC-257 melanoma it was 74.1%; in the assay on M14 melanoma it was 73.1%.

Regarding `Cc1nc2ccc(Cl)cn2c1-c1nnc(SCc2ccc([N+](=O)[O-])cc2)o1`, the growth in the assay with DU-145 prostate is 67.9%; in the assay on MALME-3M melanoma, 31.6%; with MDA-MB-231 breast, 41.4%; with RXF 393 renal, -5.38% (active); in the assay with SF-268 CNS, 46.1%; in the assay on SF-295 CNS, 74.6%. For the same molecule, the values for the growth in the assay on SF-539 CNS, in the assay on UACC-257 melanoma and in the assay with M14 melanoma were 20.8%, 61.3% and 70.3%, respectively.

Turning to `COc1cc(/C=C2\COc3ccc(-c4ccccc4)cc3C2=O)cc(OC)c1`, the growth with DU-145 prostate is 85.8%; in the assay with MALME-3M melanoma it was 101%; in the assay with MDA-MB-231 breast, 95.5%; with RXF 393 renal, 66.1%; in the assay with SF-268 CNS, 82.3%; in the assay on SF-295 CNS, 68.9%. Also, the growth in the assay with SF-539 CNS is 100%; in the assay with UACC-257 melanoma it was 70.9%; in the assay with M14 melanoma, 91.9%.

Take `Cc1c2cc[nH]c(=O)c2c(C)c2c1[nH]c1cc(OCCN3CCN(C)CC3)ccc12`: the growth with DU-145 prostate was 2.69% (active); in the assay on MALME-3M melanoma, -58.8% (active); with MDA-MB-231 breast it was 4% (active); with RXF 393 renal, -25% (active); with SF-268 CNS, 11.8%; with SF-295 CNS, 3.16% (active). In addition, the growth was -0.233% (active) with SF-539 CNS, -1.41% (active) in the assay on UACC-257 melanoma and -37.1% (active) with M14 melanoma.

With `O=C1c2cccc3c(-c4ccc5c(c4)ncn5C4CCCCC4)ccc(c23)C(=O)N1CCO`, the growth is 100% in the assay with DU-145 prostate; 105% in the assay on MALME-3M melanoma; 71.1% in the assay with MDA-MB-231 breast; 106% in the assay with RXF 393 renal; 93.9% in the assay on SF-268 CNS; 81.9% with SF-295 CNS. The growth in the assay on SF-539 CNS was 99%; in the assay on UACC-257 melanoma it was 94.5%; with M14 melanoma it was 106%.
